Assay outcomes deposited in PubChem by NMMLSC.
RGS8-Gao reg – regulators of human RGS8-Galphao interaction; 220,000 tested, 0.34% active; multiplexed bead flow cytometry, RGS8-Galphao binding; actives lie on both sides; AID 1423; P09471; response (percent of control binding), % at 10 µM; in the data active means response below about 60% or above about 140%; inactive means in between;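 further: Galphao activated as the GDP aluminium fluoride complex binding bead-coupled RGS8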
Avidin bead fluor – compound fluoresces at 488/530 nm on avidin beads; fluorescence (KMESF) at 10 µM; AID 1775; compound fluorescence 488/530 nm, flow cytometry; hits give high values; 220,000 tested, 0.38% active; in the data active means fluorescence above about 47
RGS16-Gao – regulators of human RGS16-Galphao interaction | bead-based flow cytometry RGS16-Galphao binding, fluorescence; actives lie on both sides | binding response (% of control), % at 10 µM | AID 1441 | 220,000 tested, 0.38% active;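 further: Galphao activated by GDP with aluminum fluoride before binding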
Target sequence (O15492 whole entry, looked up): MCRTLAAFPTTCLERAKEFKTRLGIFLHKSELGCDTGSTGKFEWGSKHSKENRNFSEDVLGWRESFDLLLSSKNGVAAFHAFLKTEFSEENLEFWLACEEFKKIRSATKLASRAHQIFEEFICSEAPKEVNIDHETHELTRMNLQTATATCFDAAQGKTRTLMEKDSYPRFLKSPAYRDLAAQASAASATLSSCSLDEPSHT
Target sequence (P09471 whole entry, looked up): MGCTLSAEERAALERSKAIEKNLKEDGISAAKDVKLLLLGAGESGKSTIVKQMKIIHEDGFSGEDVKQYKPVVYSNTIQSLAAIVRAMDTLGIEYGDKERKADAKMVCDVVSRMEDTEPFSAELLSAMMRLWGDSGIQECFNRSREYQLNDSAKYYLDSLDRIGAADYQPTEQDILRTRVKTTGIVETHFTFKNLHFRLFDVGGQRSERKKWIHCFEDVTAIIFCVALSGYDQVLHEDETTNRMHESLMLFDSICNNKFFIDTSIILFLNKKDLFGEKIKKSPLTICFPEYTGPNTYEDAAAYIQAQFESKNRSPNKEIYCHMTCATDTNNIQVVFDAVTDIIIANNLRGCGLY
RGS7-Gao reg – regulators of human RGS7-Galphao interaction; P09471; Multiplexed bead flow cytometry, RGS7-Galphao binding; actives lie on both sides; binding response (% of control), % at 10 µM; 220,000 tested, 0.35% active; AID 1439; in the data active means binding response below about 49% or above about 150%; inconclusive means no clear call, values can overlap the other calls; inactive means in between;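 further: fluorescent Galphao held in activated GDP-AlF4 state binding bead-coupled RGS7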
GSH fluor – compound fluoresces at 488/530 nm on GSH beads; 190,000 tested, 0.25% active; fluorescence (KMESF) at 10 µM; GSH beads flow cytometry, compound fluorescence 488/530 nm; hits give high values; in the data active means fluorescence above about 89;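 further: glutathione beads carrying GST-tagged Bcl family fusion proteins plus one bare bead set; values are compound well signal with DMSO vehicle wells as background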
RGS4-Gao reg – human RGS4-Galphao interaction regulation; P09471; Multiplexed bead flow cytometry, RGS4-Galphao binding; actives lie on both sides; binding response (% of control), % at 10 µM; 220,000 tested, 0.33% active; in the data active means binding response below about 49% or above about 150%; inactive means in between;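 further: fluorescent Galphao activated with aluminum fluoride binding bead-coupled RGS4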
RGS4-Gao HTS – RGS4-Galphao interaction regulator (human); AID 1504; shares compounds with RGS16-Gao; 1,600 tested, 99% active; multiplexed bead flow cytometry, RGS–Galpha-o binding; RGS4–Galpha-o binding response, % at 10 µM;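 further: fluorescently labeled Galpha-o bound to GDP with aluminium fluoride binding biotinylated RGS beads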
Avidin counter – counter-screen: compounds disrupting biotin binding to avidin beads; shares compounds with RGS16-Gao; streptavidin beads, fluorescein-biotin binding, flow cytometry; 1,700 tested, under 10 active; inhibition, % at 10 µM;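 active means inhibition above 50%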;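 further: median green fluorescence of gated singlet beads compared with DMSO control wells; 0% = DMSO wells and 100% = complete loss of bead fluorescence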
RGS8-Gao single – RGS8-Galphao interaction regulation, single point confirmation | binding response (% of control), % at 10 µM | 1,700 tested, 3% active | shares compounds with RGS16-Gao | bead-based flow cytometry RGS8-Galphao binding, fluorescence; actives lie on both sides; in the data active means binding response below about 72% or above about 130%; inactive means in between;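 further: Galphao activated as GDP AlF4 complex before binding bead RGS8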
RGS7-Gao confirm – RGS7-Galphao interaction regulation, single point confirmation; shares compounds with RGS16-Gao; bead-based flow cytometry RGS7-Galphao binding; actives lie on both sides; response (percent of control binding), % at 10 µM; 1,700 tested, 7.8% active; AID 1837; in the data active means response below about 75% or above about 130%; inactive means in between;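 further: fluorescent Galphao activated with GDP and aluminum fluoride binding bead-coupled RGS7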
RGS16-Gao single – confirmation of regulators of human RGS16-Galphao interaction; shares compounds with RGS16-Gao; bead-based flow cytometry, RGS16-Galphao binding; actives lie on both sides; response (% of control binding), % at 10 µM; 1,700 tested, 4% active; in the data active means response below about 74% or above about 130%; inactive means in between;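 further: Galphao activated as the GDP aluminium fluoride complex binding bead-coupled RGS16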
RGS4-Gao confirm – confirmation of regulators of human RGS4-Galphao interaction; 1,700 tested, 4% active; binding response (% of control), % at 10 µM; shares compounds with RGS16-Gao; RGS4-Galphao binding, multiplexed bead flow cytometry; actives lie on both sides; in the data active means binding response below about 74% or above about 130%; inactive means in between
RGS19-Gao conf – confirmation of regulators of human RGS19-Galphao interaction | response (percent of control binding), % at 10 µM | shares compounds with RGS16-Gao | bead-based flow cytometry RGS19-Galphao binding; actives lie on both sides | 1,700 tested, 5% active; in the data active means response below about 50% or above about 160%; inactive means in between;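 further: 100% = no compound control and 0% = blank background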
* marks the source's active call; other numbers are inactive results; ? = inconclusive; . = not tested or not shown; [ ] = dose if it differs, or a comment. Hits are enriched below; roughly 1.2% of the tested compounds scored in any of these assays. Unless noted, how the calls were made is not given here.

SMILES | RGS8-Gao reg | Avidin bead fluor | RGS16-Gao | RGS7-Gao reg | GSH fluor | RGS4-Gao reg | RGS4-Gao HTS | Avidin counter | RGS8-Gao single | RGS7-Gao confirm | RGS16-Gao single | RGS4-Gao confirm | RGS19-Gao conf
CO/N=C/C(=N\Nc1ccc(OC)cc1)C(=O)c1ccc(F)cc1 | 44.7* | 5 | 36.7 | 34.9* | 15 | 40.2* | . | 1.7 | 101.3 | 93.8 | 102.2 | 98.2 | 81.0
Cc1cc(C)c(-c2cc(NC(=O)CSc3n[nH]c(N)n3)n(-c3ccccc3)n2)cc1C | 6.7* | -5 | -38.3* | -15.8* | 33 | -44.3* | . | -0.2 | 100.1 | 106.0 | 102.2 | 103.0 | 105.9
C=CCc1cc(/C=C2/NC(=O)N(CC(=O)OC)C2=O)cc(OC)c1O | 107.5 | 22 | 119.5 | 106.1 | 11 | 103.7 | . | . | . | . | . | . | .
COc1cc(OC)cc(-c2cc(N)n(S(=O)(=O)c3cccc4nsnc34)n2)c1 | 101.1 | 7 | 101.5 | ? | . | 98.7 | . | . | . | . | . | . | .
COc1ccc2c(c1)Cc1sc(NC(=O)c3ccco3)nc1-2 | 57.5* | 3 | 41.6 | 46.0* | 20 | 52.5 | 52.5* | -0.1 | 99.8 | 101.1 | 100.8 | 101.2 | 94.7
COC(=O)C(=Nc1ccccc1)/C(C(=O)C(=O)N(C)c1ccccc1)=C(\O)c1ccccc1 | 101.5 | 6 | 101.2 | ? | . | 100.5 | . | . | . | . | . | . | .
CCCC(=O)NC(=S)Nc1cccc(C(C)=O)c1 | 145.0*[activator] | 14 | 325.6 | 118.7 | 36 | 114.1 | 114.1* | 1.2 | 99.7 | 100.1 | 100.4 | 100.2 | 97.7
C=CCNC(=S)NCc1cccnc1 | 127.5 | 14 | 276.2*[activator] | 112.4 | 5 | 111.7 | 111.7* | 1.1 | 101.9 | 101.8 | 104.1 | 103.8 | 91.2
Cc1nc(SCc2nc3ccccc3[nH]2)c2oc3ccccc3c2n1 | 102.5 | 133* | 129.3 | 166.7*[activator] | 19 | 128.0 | 128.0* | . | . | . | . | . | .
COc1ccccc1NC(=S)NC(C)=O | 100.0 | 10 | 101.5 | 101.6 | 9 | 101.8 | . | . | . | . | . | . | .
CC(OC(=O)c1cccn1C)C(=O)Nc1ccc2c(c1)OCO2 (stereo unspecified) | 103.8 | 27 | 109.0 | 102.1 | 58 | 100.9 | . | . | . | . | . | . | .
CC1=C(C(=O)OCc2ccccc2)C(c2ccsc2)C(C#N)=C(N)O1 (stereo unspecified) | 80.0 | 5 | 48.5 | 93.5 | 23 | 90.0 | . | . | . | . | . | . | .
COC(=O)C(NC(C)=O)(Nc1nc2ccc(S(C)(=O)=O)cc2s1)C(F)(F)F (stereo unspecified) | 91.8 | 3 | -17.6* | 94.0 | 57 | 97.5 | 97.5* | . | . | . | . | . | .
CCOc1ccc(Br)cc1-c1noc(-c2cccs2)n1 | 8.4* | -3 | -8.5 | 12.0* | 21 | 21.3* | . | 0.0 | 98.6 | 96.8 | 96.4 | 96.8 | 100.0
Cc1ccc(S(=O)(=O)NC(=O)c2ccc(-c3ccc(-c4ccccc4)cc3)o2)c(C)c1 | 102.9 | 11 | 109.1 | 107.8 | 20 | 105.0 | . | . | . | . | . | . | .
